# ChEMBL document CHEMBL1961873, “Compounds: GSK PKIS; Assays: Nanosyn kinase panel” (2012)
# How the values were obtained:
# [1] = target: Protein kinase C gamma type (Homo sapiens) (UniProt P05129); details: at 1 µM;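 also: each value is an averaged percent inhibition of the enzyme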
# [2] = target: T1, Protein kinase C iota type (Homo sapiens) (UniProt P41743); details: at 0.1 µM
# T1 sequence (whole entry): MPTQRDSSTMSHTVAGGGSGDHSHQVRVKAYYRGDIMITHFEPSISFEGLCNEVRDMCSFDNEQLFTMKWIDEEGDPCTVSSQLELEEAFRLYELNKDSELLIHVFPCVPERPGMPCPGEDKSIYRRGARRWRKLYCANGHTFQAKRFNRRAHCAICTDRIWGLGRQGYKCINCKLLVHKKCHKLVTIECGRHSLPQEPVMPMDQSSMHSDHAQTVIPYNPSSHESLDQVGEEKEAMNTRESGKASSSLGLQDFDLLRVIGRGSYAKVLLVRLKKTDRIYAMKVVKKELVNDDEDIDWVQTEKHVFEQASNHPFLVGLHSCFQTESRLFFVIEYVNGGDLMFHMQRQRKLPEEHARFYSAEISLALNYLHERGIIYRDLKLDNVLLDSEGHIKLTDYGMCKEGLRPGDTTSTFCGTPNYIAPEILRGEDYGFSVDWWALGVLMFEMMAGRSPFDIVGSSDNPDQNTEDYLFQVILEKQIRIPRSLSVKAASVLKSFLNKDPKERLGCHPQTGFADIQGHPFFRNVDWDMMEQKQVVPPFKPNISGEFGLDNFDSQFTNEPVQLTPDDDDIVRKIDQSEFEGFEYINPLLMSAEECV
# [3] = target: T1, Protein kinase C iota type (Homo sapiens); details: at 1 µM
# [4] = target: Protein kinase C theta type (Homo sapiens) (UniProt Q04759); details: at 0.1 µM
# [5] = target: Protein kinase C theta type (Homo sapiens) (UniProt Q04759); details: at 1 µM
# [6] = target: Protein kinase C beta type (Homo sapiens) (UniProt P05771); details: at 0.1 µM
# [7] = target: Protein kinase C beta type (Homo sapiens) (UniProt P05771); details: at 1 µM
# [8] = target: T2, Serine/threonine-protein kinase D1 (Homo sapiens) (UniProt Q15139); details: at 0.1 µM
# T2 sequence (whole entry): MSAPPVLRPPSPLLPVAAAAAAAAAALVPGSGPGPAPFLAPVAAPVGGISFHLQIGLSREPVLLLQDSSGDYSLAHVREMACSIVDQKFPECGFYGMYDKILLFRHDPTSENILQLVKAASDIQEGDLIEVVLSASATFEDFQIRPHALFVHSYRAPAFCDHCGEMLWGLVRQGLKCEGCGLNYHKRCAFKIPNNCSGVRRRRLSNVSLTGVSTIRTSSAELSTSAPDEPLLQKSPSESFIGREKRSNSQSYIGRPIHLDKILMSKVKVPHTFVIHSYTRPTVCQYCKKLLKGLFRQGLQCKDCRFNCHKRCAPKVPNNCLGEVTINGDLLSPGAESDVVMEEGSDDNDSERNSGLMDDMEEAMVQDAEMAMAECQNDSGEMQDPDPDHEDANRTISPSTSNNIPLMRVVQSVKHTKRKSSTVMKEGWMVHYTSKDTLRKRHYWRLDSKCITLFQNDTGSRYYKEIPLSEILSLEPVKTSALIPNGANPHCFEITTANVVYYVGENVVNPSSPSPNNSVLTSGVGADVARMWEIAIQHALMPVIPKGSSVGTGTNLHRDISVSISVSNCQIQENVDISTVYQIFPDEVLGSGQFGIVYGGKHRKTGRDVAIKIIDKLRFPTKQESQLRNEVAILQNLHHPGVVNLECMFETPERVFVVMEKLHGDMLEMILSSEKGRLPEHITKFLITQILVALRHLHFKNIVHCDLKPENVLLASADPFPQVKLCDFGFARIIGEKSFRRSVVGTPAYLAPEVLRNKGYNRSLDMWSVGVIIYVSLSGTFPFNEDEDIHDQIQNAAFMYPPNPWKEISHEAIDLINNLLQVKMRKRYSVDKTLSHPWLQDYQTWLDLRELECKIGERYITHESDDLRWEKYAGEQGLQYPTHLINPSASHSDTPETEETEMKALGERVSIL
# [9] = target: T2, Serine/threonine-protein kinase D1 (Homo sapiens); details: at 1 µM
# [10] = target: T3, Serine/threonine-protein kinase D2 (Homo sapiens) (UniProt Q9BZL6); details: at 0.1 µM
# T3 sequence (whole entry): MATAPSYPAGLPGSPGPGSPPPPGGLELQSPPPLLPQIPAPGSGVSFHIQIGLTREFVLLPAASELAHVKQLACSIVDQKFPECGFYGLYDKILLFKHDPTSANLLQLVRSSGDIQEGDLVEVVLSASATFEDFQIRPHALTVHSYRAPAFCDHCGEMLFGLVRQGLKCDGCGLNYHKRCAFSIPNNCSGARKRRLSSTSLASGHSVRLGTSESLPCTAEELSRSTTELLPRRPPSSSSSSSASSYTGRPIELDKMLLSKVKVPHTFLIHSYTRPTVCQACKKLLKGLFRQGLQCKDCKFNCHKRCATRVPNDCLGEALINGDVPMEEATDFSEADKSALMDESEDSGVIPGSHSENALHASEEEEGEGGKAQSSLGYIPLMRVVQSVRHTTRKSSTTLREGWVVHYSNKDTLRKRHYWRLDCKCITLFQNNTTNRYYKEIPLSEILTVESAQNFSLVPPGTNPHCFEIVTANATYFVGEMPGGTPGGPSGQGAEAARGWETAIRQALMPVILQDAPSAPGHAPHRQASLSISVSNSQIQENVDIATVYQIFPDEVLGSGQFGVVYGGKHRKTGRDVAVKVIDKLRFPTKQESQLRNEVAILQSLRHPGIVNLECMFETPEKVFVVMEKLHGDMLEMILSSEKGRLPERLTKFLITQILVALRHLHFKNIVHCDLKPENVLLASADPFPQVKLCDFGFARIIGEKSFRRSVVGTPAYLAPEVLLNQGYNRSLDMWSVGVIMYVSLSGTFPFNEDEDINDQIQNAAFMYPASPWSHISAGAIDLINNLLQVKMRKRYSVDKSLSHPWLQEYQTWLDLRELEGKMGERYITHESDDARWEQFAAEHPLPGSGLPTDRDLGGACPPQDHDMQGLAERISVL
# [11] = target: T3, Serine/threonine-protein kinase D2 (Homo sapiens); details: at 1 µM
# [12] = target: T4, Serine/threonine-protein kinase D3 (Homo sapiens) (UniProt O94806); details: at 0.1 µM
# T4 sequence (whole entry): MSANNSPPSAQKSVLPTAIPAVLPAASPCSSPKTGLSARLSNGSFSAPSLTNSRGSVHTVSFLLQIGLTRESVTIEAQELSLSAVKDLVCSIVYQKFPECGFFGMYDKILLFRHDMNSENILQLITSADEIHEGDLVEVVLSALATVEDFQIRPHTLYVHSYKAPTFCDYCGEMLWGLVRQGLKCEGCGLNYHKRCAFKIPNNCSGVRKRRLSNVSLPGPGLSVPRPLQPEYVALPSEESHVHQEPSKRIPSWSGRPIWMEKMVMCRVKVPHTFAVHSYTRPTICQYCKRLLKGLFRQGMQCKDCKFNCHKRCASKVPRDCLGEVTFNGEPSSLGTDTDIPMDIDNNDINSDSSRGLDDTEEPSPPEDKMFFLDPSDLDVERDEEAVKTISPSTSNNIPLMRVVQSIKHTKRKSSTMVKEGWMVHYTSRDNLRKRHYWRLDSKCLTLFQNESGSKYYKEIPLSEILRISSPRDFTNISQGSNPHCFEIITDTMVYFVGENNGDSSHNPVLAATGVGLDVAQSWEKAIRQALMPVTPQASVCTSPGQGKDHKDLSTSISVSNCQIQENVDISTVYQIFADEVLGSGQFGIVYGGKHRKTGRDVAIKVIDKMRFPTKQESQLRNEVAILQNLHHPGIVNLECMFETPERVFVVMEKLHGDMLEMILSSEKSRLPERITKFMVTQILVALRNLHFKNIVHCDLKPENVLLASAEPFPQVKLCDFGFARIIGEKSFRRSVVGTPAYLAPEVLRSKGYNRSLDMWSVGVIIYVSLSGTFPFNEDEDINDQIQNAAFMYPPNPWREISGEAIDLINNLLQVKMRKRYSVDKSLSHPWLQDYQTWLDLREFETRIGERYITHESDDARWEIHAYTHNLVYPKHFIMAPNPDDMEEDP
# [13] = target: T4, Serine/threonine-protein kinase D3 (Homo sapiens); details: at 1 µM
# [14] = target: T5, cGMP-dependent protein kinase 1 (Homo sapiens) (UniProt Q13976); details: at 0.1 µM
# T5 sequence (whole entry): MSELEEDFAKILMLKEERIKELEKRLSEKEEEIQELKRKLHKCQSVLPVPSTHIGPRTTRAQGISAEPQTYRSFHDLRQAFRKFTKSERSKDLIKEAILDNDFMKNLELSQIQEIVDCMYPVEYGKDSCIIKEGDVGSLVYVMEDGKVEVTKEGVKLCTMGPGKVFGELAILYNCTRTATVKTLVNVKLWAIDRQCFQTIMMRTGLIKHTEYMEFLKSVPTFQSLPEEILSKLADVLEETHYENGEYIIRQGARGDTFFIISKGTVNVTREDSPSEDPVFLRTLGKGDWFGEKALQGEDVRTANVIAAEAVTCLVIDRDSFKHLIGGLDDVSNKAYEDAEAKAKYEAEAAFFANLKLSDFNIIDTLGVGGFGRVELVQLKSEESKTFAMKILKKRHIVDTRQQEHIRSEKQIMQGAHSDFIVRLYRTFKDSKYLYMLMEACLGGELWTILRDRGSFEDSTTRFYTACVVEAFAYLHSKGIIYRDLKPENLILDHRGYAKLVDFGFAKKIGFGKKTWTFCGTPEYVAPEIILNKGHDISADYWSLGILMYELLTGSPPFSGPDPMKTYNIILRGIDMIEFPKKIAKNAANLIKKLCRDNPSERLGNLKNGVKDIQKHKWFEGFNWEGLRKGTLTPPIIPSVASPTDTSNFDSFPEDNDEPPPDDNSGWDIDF
# [15] = target: T5, cGMP-dependent protein kinase 1 (Homo sapiens); details: at 1 µM
# [16] = target: T6, cGMP-dependent protein kinase 2 (Homo sapiens) (UniProt Q13237); details: at 0.1 µM
# T6 sequence (whole entry): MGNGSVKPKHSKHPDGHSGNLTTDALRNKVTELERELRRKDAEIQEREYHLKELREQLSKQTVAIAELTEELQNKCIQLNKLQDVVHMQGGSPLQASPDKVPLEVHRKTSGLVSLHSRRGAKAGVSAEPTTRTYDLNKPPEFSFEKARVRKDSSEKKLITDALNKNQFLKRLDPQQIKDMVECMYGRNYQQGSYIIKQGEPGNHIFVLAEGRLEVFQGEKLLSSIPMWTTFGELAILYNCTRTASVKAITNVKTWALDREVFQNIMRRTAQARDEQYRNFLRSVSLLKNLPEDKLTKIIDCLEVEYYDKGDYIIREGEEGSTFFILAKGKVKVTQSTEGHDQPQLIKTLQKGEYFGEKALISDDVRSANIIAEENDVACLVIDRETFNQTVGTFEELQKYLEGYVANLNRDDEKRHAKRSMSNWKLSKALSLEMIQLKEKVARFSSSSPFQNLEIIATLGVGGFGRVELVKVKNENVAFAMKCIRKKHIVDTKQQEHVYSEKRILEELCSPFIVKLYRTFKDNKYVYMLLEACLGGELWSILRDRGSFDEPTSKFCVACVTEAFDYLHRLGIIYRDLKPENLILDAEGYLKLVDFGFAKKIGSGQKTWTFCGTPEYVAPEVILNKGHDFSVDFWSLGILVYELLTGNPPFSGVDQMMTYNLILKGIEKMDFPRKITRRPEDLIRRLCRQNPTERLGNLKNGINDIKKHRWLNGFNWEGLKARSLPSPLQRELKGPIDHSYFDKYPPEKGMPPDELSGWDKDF
# [17] = target: T6, cGMP-dependent protein kinase 2 (Homo sapiens); details: at 1 µM
# [18] = target: T7, cAMP-dependent protein kinase catalytic subunit PRKX (Homo sapiens) (UniProt P51817); details: at 0.1 µM
# T7 sequence (whole entry): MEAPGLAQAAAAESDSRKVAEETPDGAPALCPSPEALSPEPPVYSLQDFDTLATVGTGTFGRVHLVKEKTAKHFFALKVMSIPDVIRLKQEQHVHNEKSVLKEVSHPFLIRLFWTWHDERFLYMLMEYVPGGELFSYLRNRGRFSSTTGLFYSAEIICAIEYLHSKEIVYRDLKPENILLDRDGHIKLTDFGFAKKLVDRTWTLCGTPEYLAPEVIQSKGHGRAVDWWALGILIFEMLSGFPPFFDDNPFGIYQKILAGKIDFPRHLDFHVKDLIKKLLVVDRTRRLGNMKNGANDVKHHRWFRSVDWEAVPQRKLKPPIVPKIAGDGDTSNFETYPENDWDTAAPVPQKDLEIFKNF
# [19] = target: T7, cAMP-dependent protein kinase catalytic subunit PRKX (Homo sapiens); details: at 1 µM
# [20] = target: Rho-associated protein kinase 1 (Homo sapiens) (UniProt Q13464); details: at 0.1 µM;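 also: values are mean percent inhibition of ROCK1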
# Rho-associated protein kinase 1 (Homo sapiens), sequence (Q13464 2-1354 limits assumed): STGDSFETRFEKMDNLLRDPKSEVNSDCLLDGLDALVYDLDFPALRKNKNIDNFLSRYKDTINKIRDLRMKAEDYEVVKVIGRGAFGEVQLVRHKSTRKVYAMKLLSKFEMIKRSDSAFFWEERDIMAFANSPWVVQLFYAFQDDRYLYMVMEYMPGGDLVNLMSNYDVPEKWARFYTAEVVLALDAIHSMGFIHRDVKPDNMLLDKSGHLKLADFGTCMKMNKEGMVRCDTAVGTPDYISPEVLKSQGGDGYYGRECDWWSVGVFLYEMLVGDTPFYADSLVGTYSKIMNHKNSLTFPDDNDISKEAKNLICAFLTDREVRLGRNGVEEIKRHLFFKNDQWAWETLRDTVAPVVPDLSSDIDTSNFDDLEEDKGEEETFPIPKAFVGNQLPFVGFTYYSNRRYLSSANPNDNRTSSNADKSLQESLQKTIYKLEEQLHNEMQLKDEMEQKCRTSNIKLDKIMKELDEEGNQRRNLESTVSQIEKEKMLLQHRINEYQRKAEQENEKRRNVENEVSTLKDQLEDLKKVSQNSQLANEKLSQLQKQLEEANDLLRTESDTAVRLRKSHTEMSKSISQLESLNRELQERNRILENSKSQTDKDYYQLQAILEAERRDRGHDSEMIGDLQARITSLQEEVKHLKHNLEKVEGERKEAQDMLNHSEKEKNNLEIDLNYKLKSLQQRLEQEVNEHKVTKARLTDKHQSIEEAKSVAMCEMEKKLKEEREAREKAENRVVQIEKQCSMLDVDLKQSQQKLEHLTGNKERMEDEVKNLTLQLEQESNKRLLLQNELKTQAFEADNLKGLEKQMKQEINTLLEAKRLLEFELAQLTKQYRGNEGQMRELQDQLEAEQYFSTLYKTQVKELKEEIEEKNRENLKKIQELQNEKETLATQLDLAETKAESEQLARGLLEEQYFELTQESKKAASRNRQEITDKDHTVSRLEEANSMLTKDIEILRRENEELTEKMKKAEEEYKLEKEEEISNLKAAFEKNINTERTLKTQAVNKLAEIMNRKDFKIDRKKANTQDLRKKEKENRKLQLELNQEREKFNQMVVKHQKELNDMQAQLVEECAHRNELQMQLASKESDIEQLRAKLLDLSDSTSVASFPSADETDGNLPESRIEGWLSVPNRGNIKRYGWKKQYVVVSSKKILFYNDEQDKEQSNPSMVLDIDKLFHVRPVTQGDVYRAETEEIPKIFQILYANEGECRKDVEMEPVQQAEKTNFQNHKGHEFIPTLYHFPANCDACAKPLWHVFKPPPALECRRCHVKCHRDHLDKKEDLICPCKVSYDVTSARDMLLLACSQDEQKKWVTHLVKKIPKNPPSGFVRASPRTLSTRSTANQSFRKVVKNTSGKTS
# Protein kinase C theta type (Homo sapiens), sequence (Q04759 whole entry, looked up): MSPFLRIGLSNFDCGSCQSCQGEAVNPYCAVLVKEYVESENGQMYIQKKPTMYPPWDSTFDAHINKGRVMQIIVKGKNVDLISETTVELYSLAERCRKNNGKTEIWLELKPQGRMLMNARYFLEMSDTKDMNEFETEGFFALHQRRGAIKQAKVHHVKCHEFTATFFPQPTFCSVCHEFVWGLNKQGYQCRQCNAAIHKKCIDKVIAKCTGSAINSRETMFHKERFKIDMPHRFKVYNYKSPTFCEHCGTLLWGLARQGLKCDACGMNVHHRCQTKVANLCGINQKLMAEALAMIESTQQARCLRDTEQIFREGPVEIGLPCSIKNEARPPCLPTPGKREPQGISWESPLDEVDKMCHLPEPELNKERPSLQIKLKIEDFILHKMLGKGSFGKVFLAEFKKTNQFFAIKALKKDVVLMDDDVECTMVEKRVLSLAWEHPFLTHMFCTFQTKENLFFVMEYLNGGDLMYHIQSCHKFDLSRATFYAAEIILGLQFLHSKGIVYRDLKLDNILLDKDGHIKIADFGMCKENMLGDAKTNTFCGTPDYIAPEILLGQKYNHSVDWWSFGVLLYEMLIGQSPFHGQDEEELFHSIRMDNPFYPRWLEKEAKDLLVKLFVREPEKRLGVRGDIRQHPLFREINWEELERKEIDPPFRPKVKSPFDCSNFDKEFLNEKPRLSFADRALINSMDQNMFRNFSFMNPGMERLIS
# Protein kinase C beta type (Homo sapiens), sequence (P05771 2-671 limits assumed): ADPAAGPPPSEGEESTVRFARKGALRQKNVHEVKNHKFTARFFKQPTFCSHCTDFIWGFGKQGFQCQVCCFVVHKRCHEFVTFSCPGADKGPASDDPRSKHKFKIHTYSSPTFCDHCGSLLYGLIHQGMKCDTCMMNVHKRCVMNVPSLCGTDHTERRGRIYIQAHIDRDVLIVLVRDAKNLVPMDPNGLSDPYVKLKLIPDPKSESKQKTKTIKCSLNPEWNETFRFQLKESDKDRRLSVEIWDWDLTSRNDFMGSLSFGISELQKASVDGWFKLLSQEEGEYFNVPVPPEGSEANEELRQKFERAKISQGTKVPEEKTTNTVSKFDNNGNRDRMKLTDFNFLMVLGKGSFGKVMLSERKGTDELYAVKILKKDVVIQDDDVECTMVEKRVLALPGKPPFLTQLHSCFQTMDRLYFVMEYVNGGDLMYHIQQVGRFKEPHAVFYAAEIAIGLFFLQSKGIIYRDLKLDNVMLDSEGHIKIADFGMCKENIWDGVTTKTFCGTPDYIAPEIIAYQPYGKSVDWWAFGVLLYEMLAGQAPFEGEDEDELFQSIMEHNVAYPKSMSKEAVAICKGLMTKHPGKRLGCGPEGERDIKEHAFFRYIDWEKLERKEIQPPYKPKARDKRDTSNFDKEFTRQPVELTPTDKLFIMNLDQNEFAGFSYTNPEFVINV
smiles,measurement,setting,value
Nc1nc(-c2ccccn2)c(-c2ccc3ncccc3n2)s1,inhibition,[1],4.9%
same,inhibition,[2],2.73%
same,inhibition,[3],1.17%
same,inhibition,[4],2.24%
same,inhibition,[5],3.34%
same,inhibition,[6],-0.19%
same,inhibition,[7],0.88%
same,inhibition,[8],2.38%
same,inhibition,[9],4.64%
same,inhibition,[10],2.92%
same,inhibition,[11],3.27%
same,inhibition,[12],3.61%
same,inhibition,[13],3.13%
same,inhibition,[14],0.89%
same,inhibition,[15],3.86%
same,inhibition,[16],1.67%
same,inhibition,[17],6%
same,inhibition,[18],1.03%
same,inhibition,[19],1.92%
same,inhibition,[20],0.46%
